According to the supplement of paper PMC13380429:

The molecules below were run on Vero E6 infected with SARS-CoV-2 (assay: morphology score (similarity to uninfected cells); higher = more like uninfected cells). Conditions: 24 h.
Molecule `C[C@]12CC[C@H](O)C[C@H]1CC[C@@H]1[C@@H]2CC[C@]2(C)[C@@](O)(c3ccoc3)CC[C@]12O` [rostafuroxine] (10 µM) has a morphology score of -0.206. `CC1Sc2c(C(=O)O)c(=O)c3cc(F)c(N4CCNCC4)cc3n21` (stereo not given) [ulifloxacin] (10 µM) gave a morphology score of -0.0402. Work on `CN(C)CCOC(c1ccc(Cl)cc1)c1ccccn1` (stereo not given) [carbinoxamine] (10 µM) yielded a morphology score of 0.075. Work on `CN(C)CCn1cc(S(=O)(=O)c2cccc(F)c2)c2cccnc21` (10 µM) yielded a morphology score of -0.0241. For `O=[N+]([O-])c1ccc2nc(COCc3nc4ccc([N+](=O)[O-])cc4[nH]3)[nH]c2c1` (10 µM), the morphology score was -0.00439. For `CC1=C(C(=O)OC2CCCCC2)C(c2ccc([N+](=O)[O-])cc2)C2=C(CC(C)(C)CC2=O)N1` (stereo not given) (0.833333 µM), the morphology score was -0.0965. `CN1CCC(NC(=O)c2cc(-c3c(O)cc(O)cc3Oc3ccc([N+](=O)[O-])cc3)on2)CC1` (0.833333 µM) gave a morphology score of 0.247. `CC(CCc1ccccc1)NC(C)C(O)c1ccc(O)cc1` (stereo not given) [buphenine] (10 µM) gave a morphology score of -0.137. `CN1CCN(c2cccc(Nc3nc4c(-c5ccc(S(C)(=O)=O)cc5)cccn4n3)c2)CC1` (0.833333 µM) gave a morphology score of 0.157. For `c1ccc(Oc2cccnc2)cc1` (10 µM), the morphology score was 0.0741. With `Nc1ncc(Cc2ccc(Br)cc2)s1` (10 µM) the morphology score was 0.13. `CCn1cc(C(=O)O)c(=O)c2ccc(-c3ccncc3)cc21` [rosoxacin] (10 µM) gave a morphology score of 0.148. `Cc1ccc(CNc2ncnc3ccc(-c4ccc(CO)o4)cc23)o1` (10 µM) gave a morphology score of 0.497. Molecule `O=C(O)C1(C(=O)O)CCC1.[NH2-].[NH2-].[Pt+2]` [carboplatin] (10 µM) has a morphology score of -0.0106. Work on `CC(C)(C)NCC(O)c1ccc(O)c(CO)c1` (stereo not given) [albuterol] (10 µM) yielded a morphology score of 0.108. For `CN(C)CCc1c[nH]c2ccc(Cn3cncn3)cc12` [rizatriptan] (10 µM), the morphology score was -0.00598. `O=S(=O)(O)c1ccc(O)cc1` [4-phenolsulfonic-acid] (10 µM) gave a morphology score of -0.0939. For `Cc1ccc2c(=O)c3ccccc3n(CCCN)c2c1C` (10 µM), the morphology score was -0.144. `N[C@@H](CSC(c1ccccc1)(c1ccccc1)c1ccccc1)C(=O)O` [S-trityl-L-cysteine] (0.833333 µM) was tested, and the morphology score was 0.107. `O=C(Nc1ccccc1)OCC(CN1CCCCC1)OC(=O)Nc1ccccc1` (stereo not given) [diperodon] (10 µM) showed a morphology score of -0.0894. With `O=C(Nc1ccc(S(=O)(=O)Nc2nccs2)cc1)C(c1ccccc1)c1ccccc1` (10 µM) the morphology score was -0.0899. In the case of `Cc1ccccc1NC(=O)Nc1ccc(CC(=O)N(C)[C@@H](CC(C)C)C(=O)NCC[C@H](NC(=O)[C@@H]2CCCN2S(=O)(=O)c2cc(Cl)cc(Cl)c2)C(=O)O)cc1` (10 µM), the morphology score is reported as 0.157. Molecule `Oc1ccc(OC2CCCCO2)cc1` (stereo not given) [deoxyarbutin] (10 µM) has a morphology score of 0.198. For `CS(=O)(=O)Nc1ccc(-c2coc3cc(OCc4cccc(C(=O)O)c4)ccc3c2=O)cc1` (10 µM), the morphology score was 0.0543. Molecule `CN(C(=O)c1ccc(F)cc1C(F)(F)F)C1CCN(c2nnc(-c3ccnn3C)c3ccccc23)CC1` [taladegib] (10 µM) has a morphology score of 0.0832. `Nc1nc(Nc2ccccc2)nc2c1ncn2[C@@H]1O[C@H](CO)[C@@H](O)[C@H]1O` (10 µM) gave a morphology score of 0.144. `CC(=O)NCCCS(=O)(=O)O` [acamprosate] (10 µM) was tested, and the morphology score was 0.0831. `O=C1[C@H](Cc2ccc(O)cc2)N2C(=O)CCN(C(=O)NCc3ccccc3)[C@H]2CN1Cc1cccc2ccccc12` (10 µM) showed a morphology score of 0.0761. For `OCC(O)CN1CCN(c2ccccc2)CC1` (stereo not given) [dropropizine] (10 µM), the morphology score was 0.106. `Cc1cccc(/C=N/Nc2cc(N3CCOCC3)nc(OCCc3ccccn3)n2)c1` (10 µM) gave a morphology score of -0.334. For `CC1(C)O[C@@H]2C[C@H]3[C@@H]4C[C@H](F)C5=CC(=O)C=C[C@]5(C)[C@H]4[C@@H](O)C[C@]3(C)[C@]2(C(=O)CO)O1` [flunisolide] (10 µM), the morphology score was 0.103. Molecule `O=C(O)CCC(=O)c1ccc(-c2ccccc2)cc1` [fenbufen] (10 µM) has a morphology score of -0.0471. For `CC(N)C12CC3CC(CC(C3)C1)C2` (stereo not given) [rimantadine] (10 µM), the morphology score was 0.136. For `COc1cc(N2CCC(O)CC2)ccc1Nc1cc(Nc2ccccc2S(=O)(=O)C(C)C)c2cc[nH]c2n1` (0.833333 µM), the morphology score was -0.0202. For `Nc1nccc(-c2ccc3noc(-c4ccc(Cl)cc4)c3c2)n1` [PIM-1-Inhibitor-2] (10 µM), the morphology score was -0.089.
